{"source": "PubChem BioAssay AID485281", "about": "(National Center for Advancing Translational Sciences (NCATS), 2010)", "note": "In all, about 350,000 compounds went through this assay and about 260 (0.074%) were called active. Inconclusive results (about 8%) are left out. Calls follow the shape of the dose curve; as a rule, active = well fitted inhibition curve with a large enough effect; inconclusive = small, poorly fitted or top-dose-only effect; inactive = no such curve, though single readings can be large or run the other way. What follows is part of a selection rich in actives, with near analogues and random picks from the rest. % is scaled to controls: 0 for no effect and ±100 for the full control effect; potency is read from the fitted curve at half-maximal effect."}
{"biological_target": "Ferritin light chain (Equus caballus) (UniProt P02791)", "sequence (P02791 2-175 limits assumed)": "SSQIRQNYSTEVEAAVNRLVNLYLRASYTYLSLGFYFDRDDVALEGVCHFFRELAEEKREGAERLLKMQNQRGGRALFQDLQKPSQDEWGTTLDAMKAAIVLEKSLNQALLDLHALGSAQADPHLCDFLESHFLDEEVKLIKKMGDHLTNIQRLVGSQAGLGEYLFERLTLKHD", "assay": "qHTS Assay for Identification of Novel General Anesthetics; also: nearly all actives have a fitted effect of over 20% in size", "conditions": "apoferritin/1-aminoanthracene competitive binding, fluorescence; series mostly up to 77.5 µM; activity change, negative = displacement: at the top concentration", "from_the_text": "Source: NIH Chemical Genomics Center [NCGC]\nAssay Submitter: Roderic Eckenhoff, University of Pennsylvania\nScreening Center PI: Christopher P. Austin, NIH\nProbe Development: NIH Chemical Genomics Center [NCGC]\nAnesthetic development has remained a largely empirical process. There are growing concerns about the cognitive effects of known general anesthetics and acceleration of the onset of neurodegenerative disease. The compounds' toxicity and multiple specific binding targets in the mammalian brain [4] has made them less attractive as drug leads. In this assay, a GABAergic mimetic model system, apoferritin and a profluorescent 1-aminoanthracene ligand (1-AMA), was used to construct a competitive binding assay for identification of novel general anesthetics. The assay was validated for 1-AMA using other known anesthetics, such as isoflurane (CID:3763) and propofol (CID: 4943), [6].\n[1] S.L. Bianchi, T. Tran, C. Liu, S. Lin, Y. Li, J.M. Keller, R.G. Eckenhoff, and M.F. Eckenhoff, Brain and behavior changes in 12-month-old Tg2576 and nontransgenic mice exposed to anesthetics. Neurobiol Aging 29 (2008) 1002-10.\n[2] Z. Xie, Y. Dong, U. Maeda, R.D. Moir, W. Xia, D.J. Culley, G. Crosby, and R.E. Tanzi, The inhalation anesthetic isoflurane induces a vicious cycle of apoptosis and amyloid beta-protein accumulation. J Neurosci 27 (2007) 1247-54.\n[3] P. Honegger, and J.M. Matthieu, Selective toxicity of the general anesthetic propofol for GABAergic neurons in rat brain cell cultures.\n[4] M.F. Eckenhoff, K. Chan, and R.G. Eckenhoff, Multiple specific binding targets for inhaled anesthetics in the mammalian brain. J Pharmacol Exp Ther 300 (2002) 172-9.\n[5] C.A. Butts, J. Xi, G. Brannigan, A.A. Saad, S.P. Venkatachalan, R.A. Pearce, M.L. Klein, R.G. Eckenhoff, and I.J. Dmochowski, Identification of a fluorescent general anesthetic, 1-aminoanthracene. Proc Natl Acad Sci U S A 106 (2009) 6501-6.\n[6] W.A. Lea, J. Xi, A. Jadhav, L. Lu, C.P. Austin, A. Simeonov, and R.G. Eckenhoff, A high-throughput approach for identification of novel general anesthetics. PLoS One 4 (2009) e7150.\nThree uL of reagents (free 1-AMA (50% saturated solution of 1-aminoanthracene\nin PBS) in columns 3, 4 as negative control and 1-AMA/apoferritin mixture (10 uM horse-spleen apoferritin in 50% saturated 1-aminoanthracene in PBS) in columns 1, 2, 5-48) was dispensed into 1536-well Greiner black assay plates. Compounds (23 nL) were transferred via Kalypsys pintool equipped with 1,536-pin array (10 nL slotted pins, V&P Scientific, San Diego, CA). Titration of the positive control, propofol, were delivered via pin transfer from separate control plates to the 2nd column of each assay plate. The starting concentration of the control, dissolved in DMSO, was at 160 mM, followed by two-fold dilution points in duplicate, for a total of 16 concentrations. The plates were incubated for 10 min at room temperature, and then read on an EnVision HTS multilabel reader (Perkin-Elmer, Waltham, MA) (end point read, 3 min/plate) using Fura2 BFP excitation filter (380 nm, bandwidth 10 nm) and fluorescein emission filter (535 nm, bandwidth 25 nm) set. A LANCE/DELFIA dichroic mirror with a cutoff wavelength at 400 nm was used to maximize signal accuracy and strength. Vehicle-only plates, with DMSO being pin-transferred to the entire column 5-48 compound area, were inserted uniformly at the beginning and the end of each library in order to monitor for and record any shifts in the background. Activity was computed as the normalized fluorescence response relative to free 1-AMA and 1-AMA/apoferritin complex values. Concentration-effect relationships were derived by using curve fitting algorithms developed in-house (http://ncgc.nih.gov/pub/openhts/). A four parameter Hill equation was fitted to the concentration-response data by minimizing the residual error between the modeled and observed responses."}
{"smiles": "CCC1CN(S(=O)(=O)c2cc(-c3cc(C)no3)ccc2C)c2cc(C)ccc2O1", "note": "(centres undefined)", "activity change, negative = displacement": "53.1% (inactive)"}
{"smiles": "COCCNS(=O)(=O)c1cc(-c2nn3c(C)nnc3c3ccccc23)ccc1C", "activity change, negative = displacement": "-12.8% (inactive)"}
{"smiles": "COc1cc2nc(SCc3ccc(F)cc3)n3nc(CCn4c(C)nc5ccccc54)nc3c2cc1OC", "activity change, negative = displacement": "26.5% (inactive)"}
{"smiles": "CCOc1cc(C(=O)Nc2nnc3n2CCS3)cc(OCC)c1OCC", "activity change, negative = displacement": "3.04% (inactive)"}
{"smiles": "CCN(CC)c1ccc(NC(=O)CN2CCN(CC(=O)Nc3ccc(Cl)cc3)CC2)cc1", "activity change, negative = displacement": "-11% (inactive)"}
{"smiles": "CC(=O)c1cccc(NC(=O)c2nc(-c3ccccc3)n(-c3cccc(C)c3)n2)c1", "activity change, negative = displacement": "-12% (inactive)"}
{"smiles": "CN1CCN(c2oc(-c3ccc(COc4ccc(Cl)cc4)o3)nc2C#N)CC1", "activity change, negative = displacement": "-7.72% (inactive)"}
{"smiles": "O=C(NCc1ccc(F)cc1)c1ccc(Cn2c(SCc3ccc(F)cc3)nc3cccnc32)cc1", "activity change, negative = displacement": "-5.12% (inactive)"}
{"smiles": "Cc1ccc(-n2ncc3c(NCCCn4ccnc4)ncnc32)cc1Cl", "activity change, negative = displacement": "-2.7% (inactive)"}
{"smiles": "Cc1ccc(SCC(=O)Nc2ccc3oc(-c4ccccc4F)nc3c2)cc1", "activity change, negative = displacement": "-11.2% (inactive)"}
{"smiles": "CC1Cc2ccccc2N1C(=O)CSc1nc2ccccc2o1", "note": "(centres undefined)", "activity change, negative = displacement": "-12.6% (inactive)"}
{"smiles": "CCCn1c2ccccc2c2cnn(CC(=O)N(C)c3ccccc3CC)c(=O)c21", "activity change, negative = displacement": "90.4% (inactive)"}
{"smiles": "O=C(c1ccc(Br)cc1)N(Cc1cccs1)c1ccc(F)cc1", "activity change, negative = displacement": "8.94% (inactive)"}
{"smiles": "CCCNC(=O)c1ccc2c(c1)ncn2-c1ccc(C)cc1C", "activity change, negative = displacement": "-7.08% (inactive)"}
{"smiles": "COc1ccc(N2CCN(c3nc(-c4ccccc4F)nc4ccccc34)CC2)cc1", "activity change, negative = displacement": "2.92% (inactive)"}
{"smiles": "CC(=O)c1ccc(NC(=O)CSc2c(C(C)C)cnc3c2c(=O)n(C)c(=O)n3C)cc1", "activity change, negative = displacement": "-11.9% (inactive)"}
{"smiles": "O=c1cc2nc(-c3ccccc3)nc(SCCOc3ccc(Cl)cc3)n2[nH]1", "activity change, negative = displacement": "-0.698% (inactive)"}
{"smiles": "CCOc1ccc(-c2cc(C)n3nc(C(=O)Nc4ccc(C)c(C)c4)cc3n2)cc1", "activity change, negative = displacement": "-1.85% (inactive)"}
{"smiles": "Cc1cccc(C(=O)Nc2ccc(-c3nc4ccccc4s3)c(C)c2)c1", "activity change, negative = displacement": "-9.88% (inactive)"}
{"smiles": "Cc1cccc(NC(=O)C2CCN(S(=O)(=O)c3c(C)noc3/C=C/c3ccco3)CC2)c1", "activity change, negative = displacement": "-8.73% (inactive)"}
{"smiles": "O=C(NCC(c1cccnc1)N1CCc2ccccc21)c1cccc(C(F)(F)F)c1", "note": "(centres undefined)", "activity change, negative = displacement": "-10% (inactive)"}
{"smiles": "Cc1ccc(-c2nnc(SCC(=O)NCc3ccccc3)nc2-c2ccc(C)cc2)cc1", "activity change, negative = displacement": "-7.43% (inactive)"}
{"smiles": "COc1ccc2[nH]c3c(c2c1)CCN(C(=O)CCC1CCCC1)C3c1ccc(F)cc1", "note": "(centres undefined)", "activity change, negative = displacement": "9.86% (inactive)"}
{"smiles": "Cc1ccc2nc(CN3CCN(S(=O)(=O)c4ccc(C)c(C)c4)CC3)oc2c1", "activity change, negative = displacement": "-10.2% (inactive)"}
{"smiles": "Cc1cccc(OCC(=O)Nc2ccccc2F)c1", "activity change, negative = displacement": "-10.1% (inactive)"}
{"smiles": "Cc1ccc(CN2CCc3nc(N4CCN(C)CC4)ncc3C2)cc1", "activity change, negative = displacement": "11.3% (inactive)"}
{"smiles": "CCc1cnc2c(c1SCC(=O)c1ccccc1)c(=O)n(C)c(=O)n2C", "activity change, negative = displacement": "-10.2% (inactive)"}
{"smiles": "O=C(O)c1c(CNCc2cccc(F)c2)c2ccccc2n1Cc1ccccc1", "activity change, negative = displacement": "-21.5% (inactive)"}
{"smiles": "Cc1ccc(S(=O)(=O)NCCc2nnc3ccc(SCc4cccnc4)nn23)cc1", "activity change, negative = displacement": "-11.4% (inactive)"}
{"smiles": "O=C(CCc1nc(CN2CCN(S(=O)(=O)c3ccc(Br)cc3)CC2)no1)N1CCCCC1", "activity change, negative = displacement": "-9.1% (inactive)"}
{"smiles": "O=S(=O)(NCCc1nnc2ccc(SCc3ccc(Cl)cc3Cl)nn12)c1ccccc1", "Potency": "17.8 µM (active)"}
{"smiles": "O=c1c(/C=N/O)coc2ccc(Cl)cc12", "activity change, negative = displacement": "-1.41% (inactive)"}
{"smiles": "Cc1ccc(Cl)cc1NC(=O)C(C)n1nnc2sc(-c3ccccc3)cc2c1=O", "note": "(centres undefined)", "activity change, negative = displacement": "6.14% (inactive)"}
{"smiles": "COc1cc(OC)c(OC)cc1/C=C/c1nc2ccccc2c(=O)n1-c1ccc(Br)c(C)c1", "activity change, negative = displacement": "7.26% (inactive)"}
{"smiles": "CCCOc1ccc(C2c3c(oc4cc(C)c(C)cc4c3=O)C(=O)N2CCCN2CCOCC2)cc1", "note": "(centres undefined)", "Potency": "35.5 µM (active)"}
{"smiles": "Cc1cccc(N2CCN(c3ccc(C(=O)O)cc3NC(=O)c3ccccc3F)CC2C)c1", "note": "(centres undefined)", "activity change, negative = displacement": "-15.5% (inactive)"}
{"smiles": "CCCCCCSc1nsc(N)n1", "Potency": "8.91 µM (active)"}
{"smiles": "COc1ccc(-c2noc(-c3ccc(N4CCN(c5ccccc5)CC4)c([N+](=O)[O-])c3)n2)cc1OC", "activity change, negative = displacement": "-8.01% (inactive)"}
{"smiles": "O=C(c1cnn(-c2ccc(F)cc2)c1-n1cccc1)N1CCN(c2ccc(F)cc2)CC1", "activity change, negative = displacement": "5.79% (inactive)"}
{"smiles": "CC(C)(C)OC(=O)N1CCC(c2c(C(=O)NCCc3ccsc3)cnn2-c2ccc(F)cc2F)CC1", "activity change, negative = displacement": "-21.7% (inactive)"}
{"smiles": "Cc1ccc(C(=O)N2CCCC2)c(F)c1F", "activity change, negative = displacement": "-14.7% (inactive)"}
{"smiles": "CCn1c(C)c(C)c2cc(C(=O)NCCc3cc(OC)ccc3OC)ccc21", "activity change, negative = displacement": "-2.71% (inactive)"}
{"smiles": "COc1ccc(C2C(=O)N(C3CCCCC3)CC(=O)N2Cc2ccccc2Cl)cc1OC", "note": "(centres undefined)", "activity change, negative = displacement": "-5.68% (inactive)"}
{"smiles": "CCOCCc1nn2c(=O)cc(COC(=O)CNC(=O)c3ccc(C(C)(C)C)cc3)nc2s1", "activity change, negative = displacement": "-16.9% (inactive)"}
{"smiles": "COc1ccc(CCNC(=O)CCCCn2c(=O)c3ccccc3n(Cc3ccccc3C)c2=O)cc1OC", "activity change, negative = displacement": "23.4% (inactive)"}
{"smiles": "COc1cc(C(=O)Nc2ccc(-n3c(C)nc4ccccc4c3=O)cc2)cc(OC)c1OC", "activity change, negative = displacement": "5.65% (inactive)"}
{"smiles": "COc1ccc(OC)c(CCNC(=O)CCCn2c(=O)c3cccn3c3cccnc32)c1", "activity change, negative = displacement": "10.6% (inactive)"}
{"smiles": "CCOC(=O)Cn1c(=O)n(C2CCCCC2)c2nc(-c3cccc(OC)c3)nc(C(N)=O)c21", "activity change, negative = displacement": "8.75% (inactive)"}
{"smiles": "Cn1c(SCC(=O)N2CCCc3ccccc32)ncc(C(=O)Nc2ccc(F)cc2)c1=O", "activity change, negative = displacement": "-15.9% (inactive)"}
